Anthrax LF prot = inhibitors of Bacillus anthracis lethal factor protease | multiplex microsphere protease cleavage assay, LF | inhibition, % at 10 µM | hit rate 0.12% among 360,000; in the data active = inhibition above about 30%; inconclusive = no clear call, values can overlap the other calls; note: plate controls were buffer without enzyme for full effect and enzyme alone for no effect
Autofluor counter = counter-screen for toxin protease inhibitors: compound fluorescence. compound autofluorescence counterscreen, microsphere flow cytometry; active compounds read high. fluorescence intensity (concentration not given with the values). hit rate 3.1% among 360,000. AID 624483; in the data active = fluorescence intensity above about 16000; inconclusive = no clear call, values can overlap the other calls
GDH-TPI counter-1 = inhibits GDH-TPI coupling enzymes, artifact for Mtb FBA screen. GDH-TPI coupled enzyme counterscreen, NADH absorbance. hit rate 1.2% among 360,000. inhibition, % at 4.8 µM; in the data active = inhibition above about 30%;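 note: 0% = DMSO wells and 100% = wells lacking the enzyme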
BoNT-A LC inh2 = inhibitors of Botulinum neurotoxin A light chain protease. AID 588499. multiplex microsphere protease substrate cleavage, flow cytometry. hit rate 0.17% among 360,000. inhibition, % at 10 µM; in the data active = inhibition above about 30%; inconclusive = no clear call, values can overlap the other calls; note: plate controls were buffer without enzyme for full effect and enzyme alone for no effect
BoNT-F LC inh = BoNT F light chain protease inhibition | Multiplex microsphere protease cleavage assay, flow cytometry | inhibition, % at 10 µM | hit rate 0.22% among 360,000 | AID 588497; in the data active = inhibition above about 35%, passing the limit was not always enough; inconclusive = no clear call, values can overlap the other calls; note: plate controls were buffer without enzyme for full effect and enzyme alone for no effect
FBA Mtb inh = inhibits M. tuberculosis FBA enzyme; P9WQA3; inhibition, % at 1 µM; purified M. tuberculosis FBA, fluorescence read-out; AID 588726; hit rate 2.3% among 360,000;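 note: 0% = vehicle and 100% = reference inhibitor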
Target sequence (P9WQA3 whole entry, looked up): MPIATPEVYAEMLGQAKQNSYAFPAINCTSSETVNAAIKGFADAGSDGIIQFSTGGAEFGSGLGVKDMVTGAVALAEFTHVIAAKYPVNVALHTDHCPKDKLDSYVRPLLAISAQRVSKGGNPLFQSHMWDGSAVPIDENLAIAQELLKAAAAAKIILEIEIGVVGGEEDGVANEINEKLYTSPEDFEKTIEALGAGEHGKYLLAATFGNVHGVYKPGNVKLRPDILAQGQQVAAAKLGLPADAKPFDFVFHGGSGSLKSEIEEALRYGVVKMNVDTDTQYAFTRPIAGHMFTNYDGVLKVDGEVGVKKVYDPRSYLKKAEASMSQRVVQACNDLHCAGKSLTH
Mtb FBA inh conf = Mtb FBA inhibition, confirmed; shares compounds with FBA Mtb inh; purified M. tuberculosis FBA, fluorescence read-out; inhibition, % at 1 µM; hit rate 78% among 5,600;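 note: 0% = vehicle wells and 100% = reference inhibitor wells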
GDH-TPI counter-2 = counter-screen for M. tuberculosis FBA inhibitors: GDH-TPI coupled enzyme inhibition. shares compounds with FBA Mtb inh. hit rate 81% among 5,600. GDH-TPI coupled enzyme counterscreen, fluorescence. inhibition, % at 1 µM. AID 652141; in the data active = inhibition above about 10%
GDH-TPI dose = GDH-TPI dose response counter-screen for Mtb FBA. shares compounds with FBA Mtb inh. GDH-TPI coupled enzyme assay, fluorescence, artifact counterscreen. IC50, µM. hit rate 79% among 170. AID 652145; call rule not given here
* marks the source's active call; other numbers are inactive results; ? = inconclusive; / = no result shown; + = active, no number. Hits are enriched below; roughly 6.6% of the tested compounds scored in any of these assays. Cut-off read from the data, not from the text of the source, unless noted: active = inhibition above about 27%; inactive = the rest.

SMILES | Anthrax LF prot | Autofluor counter | GDH-TPI counter-1 | BoNT-A LC inh2 | BoNT-F LC inh | FBA Mtb inh | Mtb FBA inh conf | GDH-TPI counter-2 | others
NC1CCN(c2nc3c(cc2F)c(=O)c(C(=O)O)cn3-c2ccc(F)cc2F)C1 (configuration not stated) | -4 | 5952 | 24 | -1 | -17 | 7 | / | /
CCC(C)n1c(/C=C/c2ccccc2)nc2ccccc21 (configuration not stated) | -1 | 2472 | 17 | -1 | -1 | 33* | 53* | 32*
Cc1cnc(C(=O)OCC(=O)NCc2ccc(Cl)cc2)cn1 | -2 | 6004 | -4 | 0 | -12 | -4 | / | /
CCOc1ccccc1Oc1coc2cc(O)ccc2c1=O | 1 | 2471 | 22 | 0 | 6 | 53* | 41* | 26*
CC1CN1c1cc2c(c3c1ccn3C)C1CCC2C1 (configuration not stated) | -11 | 5654 | / | 0 | -14 | 0 | / | /
CC(C)Oc1ncnc2c1[nH]c1ccccc12 | -2 | 4485 | -7 | -5 | ? | 33* | 165* | 130*
COc1ccc(NC(=O)CC2C(=O)N(C)C(=S)N2Cc2ccc3c(c2)OCO3)cc1 (configuration not stated) | 1 | 2021 | 5 | 0 | -1 | 80* | 39* | 33*
Cc1c(C)c2ccc(OCC(=O)Nc3ccc(S(N)(=O)=O)cc3)c(C)c2oc1=O | -4 | 4274 | 12 | -1 | -4 | 41* | 78* | 73*
COc1ccc(-c2oc3ncnc(NCCCN(C)C)c3c2-c2ccc(OC)cc2)cc1 | 6 | 4026 | 16 | -1 | -18 | 46* | 69* | 72*
O=C(COC(=O)c1ccccc1NCCO)Nc1cccc(S(=O)(=O)NC2=NCCCCC2)c1 | 5 | ? | 9 | 7 | ? | 53* | -5 | -7
CC(C)OC(=O)c1c(N)n(Cc2ccco2)c2nc3ccccc3nc12 | 1 | 3102 | -14 | 0 | -21 | 43* | 131* | 98*
COc1ccc(CC(NC(C)=O)C(=O)NC2CCN(c3nc(C)cc(C)c3C#N)CC2)cc1OC (configuration not stated) | -2 | 4068 | -1 | 0 | 0 | 31* | 162* | 121*
CCC1(c2ccc(F)cc2)NC(=O)N(CC(=O)N2c3ccccc3CC2C)C1=O (configuration not stated) | -3 | 5586 | -3 | 1 | 1 | 3 | / | /
O=C(Nc1cccc(Cl)c1)Nc1cccc(Cl)c1 | 4 | 3494 | 4 | 0 | -12 | 11 | / | /
CCOC(=O)c1[nH]c2cc(OC)c(OC)cc2c1NC(=O)C(C)N1CCN(Cc2ccccc2)CC1 (configuration not stated) | -4 | 4580 | 14 | 1 | -4 | 47* | + | +
CCc1c(C)c(C#N)c2[nH]c3ccccc3n2c1=S | 21 | 3599 | 11 | ? | ? | 30* | 64* | 60*
Cc1ccc(S(=O)(=O)NCCN=Cc2ccc(N(C)C)cc2)cc1 | -5 | 5261 | 22 | 0 | -1 | -4 | / | /
